High-throughput results deposited in PubChem by Broad Institute.
Sampled rows, rich in hits. Any-hit rate of the full collection: about 3.3%.
GSIS activator: GLuc luminescence reporter in INS-1E cells, primary screen for activators of glucose-dependent secretion of insulin. INS-1E GLuc reporter insulin secretion, 2-3 h. activation, % at 16.6 µM. actives 0.61% (n = 370,000). AID 743287;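 active = lowest replicate activation of at least 40%, so every replicate reaches that level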;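 note: 0% = median of neutral control wells and 100% = median of IBMX positive control wells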
CASP6 VEID inh: inhibitors of human caspase-6 | P55212 | purified caspase-6, Z-VEID-R110 cleavage fluorescence | inhibition, % at 12.5 µM | actives 0.53% (n = 350,000) | AID 686996;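 active = mean inhibition across replicates at least about 35%, with every replicate also reaching that limit, limit read from the data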;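 note: 0% = median of neutral control wells and 100% = no fluorescence left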
ERAP1 HTS inh: ERAP1 (human) enzyme inhibition | recombinant ERAP1, Leu-AMC fluorescence, 60 min | inhibition, % at 10.7 µM | actives 0.15% (n = 340,000);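 active = mean replicate inhibition of at least 30%, or all replicates individually reaching that 30% level; inactive = mean below 30% and not every replicate reaching it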;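 note: 0% = neutral control wells and 100% = L-leucinethiol positive control wells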
SIRT5 inh: blocks human SIRT5 desuccinylation of peptide; Purified SirT5, succinyl-peptide AMC, trypsin-coupled fluorescence; inhibition, % at 15 µM; actives 1.1% (n = 330,000); AID 652115; in the data active = inhibition above about 15%
FGF22 binding: FGF22 (human) thermal shift binding; AID 651658; recombinant FGF22 thermal shift, SYPRO orange fluorescence; percent of sucrose octasulfate shift, DMSO zero; activity (Tm shift, normalised), % at 9.99 µM; actives 1.5% (n = 340,000);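 active = mean Tm shift, scaled 0 neutral to 100 positive control, at about 1.3% or above, every replicate too, limit read from the data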
Target sequence (Q9HCT0 whole entry, looked up): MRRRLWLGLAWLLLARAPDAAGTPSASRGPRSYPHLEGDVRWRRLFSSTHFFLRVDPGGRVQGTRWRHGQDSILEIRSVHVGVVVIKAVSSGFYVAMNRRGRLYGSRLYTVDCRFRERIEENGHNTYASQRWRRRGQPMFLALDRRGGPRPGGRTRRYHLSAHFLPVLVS
* marks the source's active call; other numbers are inactive results; . = no result shown.

SMILES	GSIS activator	CASP6 VEID inh	ERAP1 HTS inh	SIRT5 inh	FGF22 binding
CO[C@@H]1CN(C)C(=O)c2cc(NC(=O)C3CC3)ccc2OC[C@@H](C)N(Cc2ccccc2)C[C@@H]1C	5	-1	0	3	0
COc1ccccc1Nc1c2c(nc3ccc(N)cc13)CCCC2	65*	1	3	12	0
O=C(CNS(=O)(=O)c1ccccc1)NCC(=O)N1CCCCC1	4	-1	-1	15*	0
COc1ccc(C(=O)O)cc1S(N)(=O)=O	7	-3	-1	-3	1
COc1ccc(CN2CCN(CCCc3ccccc3)C(CCO)C2)c(OC)c1 (stereo unspecified)	.	-9	-3	18*	0
COc1ccc(CC2(c3ccccc3)NC(=O)NC2=O)cc1 (stereo unspecified)	.	-1	2	.	43*
CO[C@H]1CN(C)C(=O)c2ccc(NC(=O)Nc3cc(Cl)cc(Cl)c3)cc2OC[C@@H](C)NC[C@@H]1C	15	0	-2	1.4*	-1
CC(C)(C)c1ccc(C(=O)NCCC(=O)NCc2ccc(F)cc2)cc1	13	-2	-3	15*	0
C[C@@H]1CN([C@H](C)CO)C(=O)Cc2cc(NS(=O)(=O)c3ccc(Cl)cc3)ccc2O[C@H]1CN(C)Cc1ccc(Oc2ccccc2)cc1	-13	1	-1	20*	0
CC(C)NC(=O)Nc1ccc2c(c1)C(=O)N(C)[C@@H]1CC[C@@H](CC(=O)NCC(F)(F)F)O[C@@H]1CO2	7	.	.	.	0
CCOC(=O)c1ccccc1NC(=O)c1ccc2c(SCC(=O)O)c3c(nc2c1)CCCC3	3	-4	-1	22*	0
OCCC1CN(Cc2nc3c(s2)CCCC3)CCN1Cc1ccccc1 (stereo unspecified)	-8	0	1	-3	0
COc1ccc(S(=O)(=O)N(C)C[C@H]2Oc3cc(C#CC4CC4)ccc3S(=O)(=O)N([C@@H](C)CO)C[C@H]2C)cc1	8	0	7	22*	0
CCOc1ccc(C(=O)N2CCN(c3cnn(-c4ccccc4)c(=O)c3Cl)CC2)cc1	-1	3	-4	-1	44*
O=C(c1ccccc1)N1CC(=O)N2[C@H](CO)[C@@H](c3ccc(C#CC4CC4)cc3)[C@@H]2C1	14	3	3	-1	0
CC=Cc1ccc2n(c1=O)C[C@@H]1[C@@H](CO)[C@H](C(=O)NCc3ccncc3)N(Cc3cncnc3)[C@H]21 (mixture of isomers)	4	1	-1	1	0
C[C@H](CO)N1C[C@H](C)[C@H](CN(C)Cc2ccc(C(F)(F)F)cc2)Oc2ccc(NC(=O)NC3CCCCC3)cc2C1=O	-17	0	-1	8	-1
COc1ccccc1NC(=O)N(C)C[C@H]1Oc2ncc(C#CCN(C)C)cc2C(=O)N([C@@H](C)CO)C[C@H]1C	2	7	2	9	1
O=C(CNC(=O)c1cccc(F)c1)N/N=C/c1cccc([N+](=O)[O-])c1	-13	1	-6	2	0
Cc1ccc(S(=O)(=O)Nc2cccc3c2O[C@@H](CN(C)C)[C@H](C)CN([C@@H](C)CO)C3=O)cc1	18	0	-1	0	0
N#Cc1nc(N2CCOCC2)nc(N2CCOCC2)n1	57*	.	.	.	.
CC=Cc1ccc2n(c1=O)C[C@H]1[C@H](CO)[C@@H](C(=O)N(C)C)N(Cc3cccc(F)c3)[C@@H]21 (mixture of isomers)	12	-1	-3	2	0
Cc1ccc(S(=O)(=O)Nc2ccc3c(c2)C(=O)N([C@H](C)CO)C[C@@H](C)[C@H](CN(C)Cc2ccc(C(F)(F)F)cc2)OCCCC[C@H](C)O3)cc1	-11	8	2	13	-1
Cc1cc(NC(=S)NC(=O)c2ccco2)c2ccccc2n1	6	1	-2	-6	43*
CC(=O)C1=C(O)C(=Cc2ccccc2)OC1=O	.	21	-5	20*	0
COc1ccc(NC(=O)c2cccc(S(=O)(=O)N3CCc4ccccc43)c2)c(OC)c1	.	1	-4	.	44*
COc1cc2c(cc1OC)C(=S)NC1(CCCC1)C2	17	0	-1	38*	0
CN1CCCC1CCNc1ccc2c(=O)c3ccccc3oc2c1 (stereo unspecified)	.	-3	180*	-160	0
COC(=O)c1c(C)cc(O)cc1O	.	5	-3	-2	0
